# Assay outcomes: PubChem, several laboratories
# Shown are actives, neighbours in structure and some others; about 2.6% of the full set was active somewhere.
# EWS-Fli block: blocks EWS/Fli oncoprotein-driven transcription. AID 651661. 350,000 tested, 0.67% active. inhibition, % at 12.6 µM. A673 NR0B1-luciferase reporter, viability-normalised;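 active means mean inhibition of at least 50% after viability correction, with every replicate also passing that limit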;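 further: firefly luciferase signal divided by Alamar Blue viability fluorescence both relative to DMSO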
# TROY signal inh: TROY signaling inhibition | 360,000 tested, 0.98% active | inhibition, % at 10 µM | Q293 LMP1-TROYcd NF-kB luciferase reporter, 4 h;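 active means compounds whose plate-normalised and pattern-corrected inhibition of the luciferase reporter signal at the single screening dose is 50% or more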
# LMP1 NFkB inh: inhibitors of Epstein-Barr LMP1-induced NF-kappaB reporter. LMP1-induced NF-kappaB luciferase reporter cells, luminescence. inhibition, % at 12.5 µM. 350,000 tested, 0.69% active. AID 504558; in the data active means inhibition above about 41%
# LGR2 antag: Drosophila LGR2 receptor signaling inhibition. HEK293 LGR2, CRE-luciferase, bursicon-stimulated, 4 h. inhibition, % at 9.99 µM. 380,000 tested, 0.35% active. AID 720647;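 active means drop in luminescence signal, shown as inhibition above about 50% in the replicate tests, limit read from the data, passing the limit was not always enough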;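 further: agonist challenge used bursicon conditioned medium at about half maximal strength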
# TWEAK-Fn14 inh: TWEAK-Fn14 signaling inhibition | TWEAK-stimulated Fn14 reporter cells, luciferase luminescence, 8 h | inhibition, % at 10 µM | 360,000 tested, 2% active; in the data active means inhibition above about 50%
# A number is an active result; n = inactive; u = inconclusive; x = not tested or not shown.
SMILES,EWS-Fli block,TROY signal inh,LMP1 NFkB inh,LGR2 antag,TWEAK-Fn14 inh
C/C(N=Nc1nc2ccccc2s1)=N\Nc1ccccc1O,n,n,n,n,80
O=C(COC(=O)COc1ccc(Cl)cc1)NC1CCCCC1,x,n,n,x,n
CCN1[C@H](C(=O)NCC2CC2)[C@@H](CO)[C@@H]2Cn3c(ccc(-c4ccccc4OC)c3=O)[C@@H]21,n,x,x,n,x
Cc1ccc(S(=O)(=O)N(CCCO)CC(O)CON=C2c3ccccc3-c3ccccc32)cc1 (configuration not stated),n,n,n,x,56
O=c1cc(-c2ccccc2Cl)oc2cc(O)cc(O)c12,n,n,n,n,n
COc1cccc(C(=O)Nc2sc3c(c2C(=O)O)CCCC3)c1,n,n,n,n,n
Nc1cc2c3ccccc3ccc2c2ccccc12,n,n,n,86,103
O=C(C[C@H]1CC[C@H](NS(=O)(=O)c2ccc(F)cc2)[C@@H](CO)O1)NCc1ccncn1,n,x,x,n,x
COc1ccc2[nH]c(=O)c(-c3nnn(-c4ccccc4)n3)cc2c1,n,n,n,n,n
CN1C(=O)c2cc(NC(=O)C3CC3)ccc2OC[C@H]2O[C@H](CC(=O)NCC3CCCCC3)CC[C@H]21,n,x,x,n,x
O=C(CCl)N(O)c1ccc(C=Cc2ccccc2)cc1,n,n,53,n,n
CC(=O)c1cccc(NC(=O)Nc2ccc3c(c2)N(C)C(=O)CS3)c1,x,68,n,n,82
O=C(Nc1ccc([N+](=O)[O-])cc1)C(=O)Nc1cccc(C(=O)O)c1,91,n,90,98,n
Cc1ccc(NC(=O)c2ccccc2)cc1,x,n,n,x,n
O=C(c1nnsc1S(=O)(=O)c1ccc(Cl)cc1)N1CCOCC1,n,67.6,n,102.1,90.6
Cc1ccccc1CS(=O)(=O)c1ccc(C(=O)N2CCC(C)CC2)cc1[N+](=O)[O-],n,n,n,n,56
C[C@H]1CCCCO[C@H](CN(C)Cc2ccc(C(=O)O)cc2)[C@@H](C)CN([C@@H](C)CO)C(=O)c2cc(NC(=O)NC3CCCCC3)ccc2O1,n,x,x,n,x
Cc1ccc(S(=O)(=O)N(C)C[C@@H]2OCCCC[C@@H](C)Oc3ccc(NC(=O)Nc4ccc5c(c4)OCO5)cc3C(=O)N([C@@H](C)CO)C[C@@H]2C)cc1,n,x,x,n,x
C/C(=N\NC(=O)C1COc2ccccc2O1)c1cc2ccccc2o1 (configuration not stated),n,n,40,n,n
O=C(N/N=C(\CC(=O)c1cccs1)C(F)(F)F)c1cccnc1,n,n,n,n,n
CC1=Nc2cc(C(=O)NCCCOC(C)C)ccc2Sc2ccc(C)cc21,58.8,n,n,n,n
CCCc1cc(-c2[nH]ncc2-c2ccc(C(=O)OCC)o2)c(O)cc1O,x,n,n,n,58.6
O=C(c1ccc(S(=O)(=O)Cc2cc(F)ccc2F)c([N+](=O)[O-])c1)N1CCCC1,n,n,n,n,n
CCOC(=O)c1ccc(NC(=O)CSc2nc(C)cc(=O)[nH]2)cc1,x,n,n,x,n
Oc1[nH]c2ccccc2c1N=Nc1nc2ccccc2s1,x,n,n,x,n
SMILES,EWS-Fli block,TROY signal inh,LMP1 NFkB inh,LGR2 antag,TWEAK-Fn14 inh
C=CCSc1nnc(CCCCCN2C(=O)c3cccc4cccc(c34)C2=O)o1,n,n,59,n,n
Cc1nc(SCC(=O)Nc2nccs2)c(C#N)c(C)c1C,72,73,u,n,76
CCOC(=O)c1oc2ccccc2c1CN1CCN(C)CC1,x,x,n,x,86
COc1ccc(F)cc1C1=CC(=O)C[C@H](c2ccc3c(c2)OCO3)C1,53,n,n,n,n
OC[C@@H]1[C@@H](c2ccc(-c3ccccc3)cc2)[C@@H]2CN(Cc3cncnc3)CCCCN12,n,x,x,n,x
COc1ccc2c3c(n(C)c2c1)[C@@H](CO)N(Cc1cccc(F)c1)CC31CN(C)C1,n,x,x,n,x
C[C@H](O)C#Cc1ccc2c(c1)O[C@H](CN(C)CC1CC1)[C@H](C)CN([C@H](C)CO)S2(=O)=O,n,x,x,n,x
Cc1ccc(C(=O)Nc2ncc(C)s2)s1,n,n,n,n,57
COc1cccc(N(C(=O)c2cnccn2)C(C(=O)NC2CCCCC2)c2ccc(Cl)cc2)c1 (configuration not stated),x,n,n,x,n
C/C(=N\NC(=O)c1cccc2ccccc12)c1ccccn1,n,n,n,n,101
Cc1ccc(-c2ccc3c(c2)O[C@@H](CN(C)C(=O)Nc2ccc(F)cc2)[C@H](C)CN([C@H](C)CO)S3(=O)=O)cc1,n,x,x,n,x
Cc1ccc(O)c(N=Cc2cc(Cc3ccccc3)cc([N+](=O)[O-])c2O)c1,n,52.3,n,n,n
C[C@@H]1CN([C@@H](C)CO)C(=O)c2cc(C#C[C@@H](C)O)cnc2O[C@H]1CN(C)C(=O)c1ccc(F)cc1,n,x,x,n,x
COC(=O)c1ccccc1NC(=O)C1CCCCC1C(=O)O (configuration not stated),x,n,n,x,n
C/C=C/c1ccc([C@H]2[C@@H](CO)N(C(C)=O)C23CN(S(C)(=O)=O)C3)cc1,n,x,x,n,x
COc1ccc(CC(=O)OCC(=O)NCc2ccc(F)cc2)cc1,n,n,n,n,n
Cc1cc(C)cc(C(=O)NCCC(=O)NCc2cc(=O)n(C)c(=O)n2C)c1,n,n,55,n,n
CCN(CC)c1ccc(C(=O)n2cnc3ccccc32)cc1,x,n,n,x,n
CC(C)(C)c1ccc(OCCNCc2ccccc2)cc1,n,n,n,n,n
O=C(/C=C/c1cccc(F)c1)N1CCc2ccccc21,x,n,n,53.9,n
C[C@@H]1CCCCO[C@H](CN(C)Cc2ccc(C(F)(F)F)cc2)[C@H](C)CN([C@@H](C)CO)C(=O)c2cc(NC(=O)Nc3ccc(F)cc3)ccc2O1,n,x,x,n,x
CC(=O)N=c1sc2cc(C)ccc2n1C,x,n,n,n,51.9
COc1cccc(NC(=O)Nc2nccc(C)n2)c1,n,n,n,n,62
Cc1nc(NCCN2CCOCC2)c2oc3ccccc3c2n1,x,x,n,x,n
Cc1ccc(OCc2nc(C#N)c(N3CCN(Cc4ccccc4)CC3)o2)cc1,x,n,n,x,102.8
O=C(CCN1CCCCC1)NCC[C@@H]1CC[C@@H](NC(=O)C2CCC2)[C@H](CO)O1,n,x,x,n,x
Cc1cccc(C)c1-n1nnnc1C1(C)CCC(=O)N1C1CCN(Cc2ccccc2)CC1 (configuration not stated),n,n,x,n,n
